Screening data as filed in PubChem BioAssay.
A selection: hits, their analogues and other compounds. The true share with any hit is near 11%.
Insulin prom inh = inhibitors of insulin promoter-driven GFP, primary screen, imaging, TRM-6 cells (human fetal islet line), eGFP reporter, cell count; inhibition, % at 2 µM; reporter expression induced with tamoxifen; actives 0.9% (n = 130,000);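 active means inhibition above the mean plus 3 SD, with well images judged a real hit on visual review, cut at about 60% in these data, passing the limit was not always enough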
WT yeast gro inh = growth inhibition of WT strain, primary screen, mitochondrial fusion inhibitor project, WT and mutant strains, chemical genetic. actives 2.1% (n = 190,000). inhibition, % at 10 µM. mitochondrial fusion phenotypic screen; in the data active means inhibition above about 58%; tested in S. cerevisiae
Autophagy mod = autophagy modulators in MEF cells, primary screen, imaging, high-content, MEF GFP-LC3; MEF GFP-LC3 puncta imaging; test concentration mostly 10 µM; calls only at 10 µM (by protocol); AID 463193, 2010; actives 0.98% (n = 190,000);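 active means percentage of spot-positive cells more than 3 SD above its plate mean, without a fluorescence outlier flag or 80% toxicity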;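 further: spot-positive cell cutoff set from DMSO-treated cells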
L major viab = Leishmania major promastigote growth inhibition, primary screen; actives 9% (n = 200,000); AID 1063, 2008; Leishmania major promastigotes, resazurin fluorescence viability; inhibition, % at 10 µM; in the data active means inhibition above about 50%;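 further: promastigotes grown with compound for 44 hours at 28 °C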
Ins promoter up = insulin promoter activators in MIN6 cells, imaging, high-content screening, mouse beta cells; MIN6 insulin promoter-GFP reporter; stronger effect = higher value; z-score at 5 µM; actives 0.3% (n = 190,000);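 active means z-score above 3 at 5 µM with at least 500 cells counted in the well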
Starred values were filed as active, the others as inactive.

What do the screens show for `COc1ccc(C(=O)NCc2ccccc2)cc1S(=O)(=O)N1CCCc2ccccc21`?
Insulin prom inh: -257; WT yeast gro inh: 4; Autophagy mod: inactive; L major viab: 61*; Ins promoter up: -0.71

What do the screens show for `COc1ccc(F)cc1C(=O)C1CCCN(Cc2cccn2-c2cccnc2)C1` (centres undefined)?
WT yeast gro inh: -6; Autophagy mod: inactive; L major viab: 74*; Ins promoter up: -0.26

Results for S=C(Nc1ccc2nsnc2c1)NC1CCCCC1 ?
Insulin prom inh: 41; WT yeast gro inh: 30; Autophagy mod: inactive; L major viab: 82*; Ins promoter up: -0.09

Results for NC(Cc1ccc(Oc2ccc(O)cc2)cc1)C(=O)O (centres undefined) ?
Insulin prom inh: 29; WT yeast gro inh: -8; Autophagy mod: inactive; L major viab: -8

How did CN1CC=C2C(C#N)=C(N)C(C#N)(C#N)[C@H](c3ccoc3)[C@H]2C1 do in these assays?
Insulin prom inh: -14; WT yeast gro inh: 20; Autophagy mod: active; L major viab: 8

How did COc1ccc(Nc2nc(NCC3CCCO3)c3ccccc3n2)c(OC)c1 (centres undefined) do in these assays?
WT yeast gro inh: 13; Autophagy mod: inactive; L major viab: 100*; Ins promoter up: -2.7

What do the screens show for `Cc1ccc(C)c(N(CC(=O)N/N=C/c2ccc(-c3ccc([N+](=O)[O-])cc3)o2)S(=O)(=O)c2ccccc2)c1`?
WT yeast gro inh: -2; Autophagy mod: active; L major viab: 49; Ins promoter up: -1

How did CCOC(=O)C1(Cc2cccc(F)c2)CCN(Cc2ccon2)CC1 do in these assays?
WT yeast gro inh: 6; Autophagy mod: inactive; L major viab: 16; Ins promoter up: 0.62

What do the screens show for `O=C(CC(=O)c1ccccc1O)c1ccc(F)cc1`?
Insulin prom inh: 31; WT yeast gro inh: 63; Autophagy mod: inactive; L major viab: 97*; Ins promoter up: -0.42

Results for CC(=O)CCc1c(C)nc2ccc(C)cc2c1Cl ?
Insulin prom inh: 28; WT yeast gro inh: 4; Autophagy mod: inactive; L major viab: -1; Ins promoter up: 0.06

How did CCN(CC)C(=O)CSc1nc(OC)cc(=O)[nH]1 do in these assays?
Insulin prom inh: 23; WT yeast gro inh: -6; Autophagy mod: inactive; L major viab: -2

What do the screens show for `Cc1ccn2cc(CSc3ccccc3)nc2c1`?
Insulin prom inh: 16; WT yeast gro inh: 60*; Autophagy mod: inactive; L major viab: 71*

How did CCOC(=O)N1CCN(C(=O)CSc2nnc(-c3ccc(C(C)(C)C)cc3)o2)CC1 do in these assays?
Insulin prom inh: -43; WT yeast gro inh: 3; Autophagy mod: active; L major viab: 2

How did Cc1cc(=O)oc2cc(N3C(=O)CC(Cc4ccccc4)C3=O)ccc12 (centres undefined) do in these assays?
Insulin prom inh: 14; WT yeast gro inh: 7; Autophagy mod: inactive; L major viab: -5; Ins promoter up: 0.15

What do the screens show for `Cc1ccc(CSc2nnc(-c3ccc(S(=O)(=O)N4CCCC4)cc3)o2)cc1`?
Insulin prom inh: -3; WT yeast gro inh: 3; Autophagy mod: inactive; L major viab: 6

Results for CN1CCN(NC(=O)CC(C)(C)C)CC1 ?
WT yeast gro inh: 1; Autophagy mod: inactive; L major viab: -6; Ins promoter up: -0.18

Results for CCc1ccc(NC(=S)N(CCN2CCCCC2)Cc2ccco2)cc1 ?
Insulin prom inh: 9; WT yeast gro inh: 5; Autophagy mod: inactive; L major viab: 95*; Ins promoter up: -0.08

What do the screens show for `CC1CCC/C(=N\NC(=O)c2ccncc2)C1` (centres undefined)?
Insulin prom inh: -7; WT yeast gro inh: 1; Autophagy mod: inactive; L major viab: -4; Ins promoter up: -0.44

What do the screens show for `COc1ccc(CCn2c(N)c(C#N)c3nc4ccccc4nc32)cc1OC`?
Insulin prom inh: 26; WT yeast gro inh: -3; Autophagy mod: inactive; L major viab: 91*; Ins promoter up: 0.27

How did CCOc1nc2c(c(=O)n(C)c(=O)n2C)n1Cc1ccccc1Cl do in these assays?
Insulin prom inh: 42; WT yeast gro inh: -8; Autophagy mod: inactive; L major viab: 0; Ins promoter up: -2.9

What do the screens show for `O=S(=O)(c1cccs1)N1CCc2ccccc21`?
WT yeast gro inh: 12; Autophagy mod: inactive; L major viab: 41; Ins promoter up: 0.85

What do the screens show for `O=c1oc2ccccc2nc1/C=C(\O)c1ccc(Br)cc1`?
Ins promoter up: 0.39

What do the screens show for `O=C(NCCN1C(=O)S/C(=C\c2ccc(F)cc2)C1=O)c1cccc(S(=O)(=O)N2CCOCC2)c1`?
Insulin prom inh: -26; WT yeast gro inh: -16; Autophagy mod: inactive; L major viab: 35; Ins promoter up: 1.8

Results for CC1=NN(C(=O)c2c(Br)c(C)nn2C)C(O)(C(F)(F)F)C1 (centres undefined) ?
Insulin prom inh: 0; WT yeast gro inh: -4; Autophagy mod: inactive; L major viab: -4; Ins promoter up: -0.53

How did O=C(c1ccc2c(=O)n(C3CCCC3)c(=S)[nH]c2c1)N1CCCCCC1 do in these assays?
Insulin prom inh: -7; WT yeast gro inh: 96*; Autophagy mod: inactive; L major viab: 12; Ins promoter up: -1.4

What do the screens show for `Cc1ccc(CC(=O)NCc2ccc(F)cc2)cc1`?
Insulin prom inh: 14; WT yeast gro inh: -3; Autophagy mod: inactive; L major viab: -5; Ins promoter up: -0.12

How did C=CCC1(Cl)C(=O)C(Cl)=C(N2CCOCC2)C1(OC)OC (centres undefined) do in these assays?
Ins promoter up: 1.5

What do the screens show for `COc1ccc2nc(SCC(=O)N3CCCCCC3)c(C#N)cc2c1`?
WT yeast gro inh: 0; Autophagy mod: inactive; L major viab: 80*

How did Cn1cc(CN2CCN(Cc3ccc4c(c3)OCO4)CC2)c(-c2ccccc2F)n1 do in these assays?
Insulin prom inh: 25; WT yeast gro inh: 5; Autophagy mod: inactive; L major viab: 60*; Ins promoter up: -0.24

What do the screens show for `OC(CNCc1ccc(Cl)cc1)(c1ccccc1)c1ccc(F)cc1` (centres undefined)?
WT yeast gro inh: 71*; Autophagy mod: active; L major viab: 17

Results for Cc1ccc(NC(=O)CSc2nnc(Cn3cnc4ccccc43)o2)cc1 ?
WT yeast gro inh: -6; Autophagy mod: inactive; L major viab: -8; Ins promoter up: 1.3

Results for CCOC(=O)c1sc(N(Cc2ccccc2)C(=O)CSc2nnc(C3CC3)n2N)nc1C ?
WT yeast gro inh: 10; Autophagy mod: inactive; L major viab: -7; Ins promoter up: -0.14

Results for Cc1noc(C)c1S(=O)(=O)N1CCC(C(=O)N2CCN(c3ccc(F)cc3)CC2)CC1 ?
Insulin prom inh: 39; WT yeast gro inh: 4; Autophagy mod: inactive; L major viab: 4; Ins promoter up: -1
